Screening results from PubChem.
Compounds with a hit are over-represented: about 11% of the library has one in this group of screens.
Lmaj promast = reduces viability of Leishmania major promastigotes. resazurin fluorescence viability. inhibition, % at 10 µM. actives 9% (n = 200,000). AID 1063; in the data active = inhibition above about 50%;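 note: promastigotes grown with compound for 44 hours at 28 °C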
WT yeast gro inh = growth inhibition of WT yeast, mitochondrial fusion screen. mitochondrial fusion phenotypic screen, WT strain. inhibition, % at 10 µM. actives 2.1% (n = 190,000); in the data active = inhibition above about 58%; tested in S. cerevisiae
Insulin prom inh = TRM-6 insulin promoter activity inhibition; TRM-6 cells (human fetal islet line), insulin promoter-eGFP reporter, imaging; reporter expression induced with tamoxifen; inhibition, % at 2 µM; actives 0.9% (n = 130,000); AID 1273;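 active = inhibition above the mean plus 3 SD, with well images judged a real hit on visual review, cut at about 60% in these data, passing the limit was not always enough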
Autophagy HCS = modulators of autophagy. MEF GFP-LC3 puncta imaging; test concentration mostly 10 µM. calls only at 10 µM (by protocol). actives 0.98% (n = 190,000). AID 463193;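 active = percentage of spot-positive cells more than 3 SD above its plate mean, without a fluorescence outlier flag or 80% toxicity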;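 note: spot-positive cell cutoff set from DMSO-treated cells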
Ins promoter up = MIN6 insulin promoter up-regulation; MIN6 insulin promoter-GFP reporter, high-content imaging; stronger effect = higher value; z-score at 5 µM; actives 0.3% (n = 190,000); AID 1625;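 active = z-score above 3 at 5 µM with at least 500 cells counted in the well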
Active calls of the source: *; i = inactive; . = no result given; + = active, no number.

SMILES	Lmaj promast	WT yeast gro inh	Insulin prom inh	Autophagy HCS	Ins promoter up
CC(=O)Oc1ccc(-c2cccc(C(=O)NCC(=O)O)c2)cc1	-4	-17	-22	i	0.43
Cc1cc(C)nc(N2CCC(C(=O)NCCc3ccc(F)cc3)CC2)n1	-1	69*	25	i	0.04
O=C(Cn1cnc2cc([N+](=O)[O-])ccc2c1=O)NC(c1ccccc1)c1ccccc1	12	2	13	i	0.14
N#C/C(=C/c1ccc(N2CCOCC2)o1)c1ccc(Br)cc1	5	-4	-54	+	.
Cc1c(C2C(C#N)=C(N)N(c3cccc([N+](=O)[O-])c3)C3=C2C(=O)CCC3)cnn1C (stereo not drawn)	0	1	56	i	.
CCCCC(=O)O[C@H]1CC[C@H]2[C@@H]3CCc4cc(O)ccc4[C@H]3CC[C@]12C	-5	91*	-41	i	.
O=S(=O)(c1ccc2ccccc2c1)N1CCC(c2nc(-c3ccncc3)no2)CC1	1	2	31	i	-1.4
C=CCn1c(C)cc(C(=O)CN2NS(=O)(=O)c3ccccc3C2=O)c1C	32	1	-21	i	-2.7
C/C=C/c1ccc(OCCCNC(C)CC)c(OC)c1 (stereo not drawn)	-3	-11	-13	i	.
CCN(Cc1ccncc1)Cc1cn[nH]c1-c1cc(OC)c(OC)c(OC)c1	2	5	.	i	-0.22
N#C/C(=C/c1ccc(N2CCCCCC2)o1)c1cccc(F)c1	20	2	-1	+	.
Cc1ccc(N2C(=O)c3cccc4c([N+](=O)[O-])ccc(c34)C2=O)c2cccnc12	.	.	.	.	0.95
Cc1cc(NC(=O)CCC(=O)N(Cc2cccs2)C(C(=O)NC2CCCC2)c2ccccc2)no1 (stereo not drawn)	94*	16	-95	i	.
CCOc1ccc(/C=N/NC(=O)c2ccc(Cn3cc(Br)cn3)o2)cc1	59*	6	42	i	-0.34
O=S(=O)(Cc1cc(NCc2ccccc2)nc(-c2ccccn2)n1)c1ccccc1	21	3	-15	i	-0.84
CC1=NOC(=O)/C1=C\c1ccc(-c2ccc(Cl)cc2Cl)o1	93*	85*	.	i	-0.84
Cc1cc(C)c(S(=O)(=O)Nc2ccc(O)cc2)cc1C	6	4	-42	i	0.4
CSc1ccc(CN2CCN(C(=O)c3ccncc3)CC2)cc1	74*	15	.	i	0.51
CCC(Oc1ccccc1)C(=O)Nc1ccsc1C(=O)OC (stereo not drawn)	74*	37	7	i	-0.02
Cc1c(Cl)cccc1NC(=O)CSc1nnc(C)n1-c1ccccc1	-11	.	-55	i	0.44
Cc1cccc(N/C(N)=N/c2nc(C)cc(=O)[nH]2)c1	0	-2	-24	i	.
Cc1cc(C)c(S(=O)(=O)Nc2cc(SCC(=O)O)c(O)c3ccccc23)cc1C	99*	36	7	i	-0.58
COc1cc(CN2CCNC(=O)C2CC(=O)N(C)Cc2ncc[nH]2)cc(OC)c1 (stereo not drawn)	0	1	50	i	-0.97
Cc1cc(C)c2c(SC(C)C)nc(N)nc2n1	.	.	.	.	-0.66
O=C(CCNc1ccc(F)c(Cl)c1)c1ccco1	96*	25	-29	i	-0.92
SMILES	Lmaj promast	WT yeast gro inh	Insulin prom inh	Autophagy HCS	Ins promoter up
CC(C)C(c1nnnn1C(C)(C)C)N1CCC(Cc2ccccc2)CC1 (stereo not drawn)	12	73*	-31	i	0
O=c1[nH]c(SCc2cccc(Cl)c2)nc2c1CCCC2	-10	19	.	i	0.26
O=[N+]([O-])/C(C(Cl)=C(Cl)Cl)=C1\Nc2ccccc2O1	.	.	.	.	-0.03
CCc1ccc(-c2csc(NC(=O)C3CC(=O)N(c4ccc5c(c4)OCCO5)C3)n2)cc1 (stereo not drawn)	98*	37	48	i	-0.91
CCN(CC)CCn1c(=S)[nH]c2cc(Cl)ccc2c1=O	12	-13	.	i	-1.2
O=C(O)c1ccc(NC(=S)NC(=O)c2cccc(COc3ccccc3)c2)cc1	-8	91*	.	i	0.31
O=S(=O)(NC1c2cccc3cccc(c23)C1Sc1ncccn1)c1ccc(Cl)cc1 (stereo not drawn)	83*	28	-41	i	-0.19
COc1ccc(C(=O)CSc2nc3ncccc3[nH]2)cc1OC	.	.	.	.	-0.06
O=C(Oc1c(-c2ccccc2Cl)oc2ccccc2c1=O)c1ccc(Cl)cc1	55*	18	-74	i	-0.43
CC(NC(=O)c1ccc(Cl)c(Cl)c1)c1ccc(-c2ccccc2)cc1 (stereo not drawn)	.	.	.	.	-0.83
O=C(NC12CC3CC(CC(C3)C1)C2)c1ccc(-c2cccc(Cl)c2)o1	22	66*	27	i	-0.53
C/C(CCN1CCc2nc(-c3ccccc3)c(-c3ccccc3)cc2C1)=N\OC[C@@H](C)[C@H](OCc1ccccc1)C(C)C	4	61*	-10	i	-0.52
CC1CCC(C(C)C)C(OCC(O)CN2CCOCC2)C1 (stereo not drawn)	8	.	-79	i	-0.26
N#Cc1ccc(C(=O)Nc2cccc(NC(=O)c3ccco3)c2)c(F)c1	6	-10	.	i	-0.2
